PubChem BioAssay (NCATS)
Records with an inconclusive call do not appear. Activity calls are given as the source filed them. Unless noted, calls come from the whole dose curve; as a rule, active = well fitted curve in the direction sought with a large enough effect; inconclusive = small, poorly fitted or top-dose-only effect, or another doubt; inactive = no such curve, though single readings can be large; an effect the other way counts as inactive or inconclusive.

Experiments:
[1] = target: Glucocorticoid receptor (Homo sapiens) (UniProt P04150); experiment: GR-GFP Redistribution (AID 450;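 active = compounds whose dose series gives a full or clear partial fitted curve of increased nuclear translocation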; note: potency is the fitted concentration of half-maximal effect); conditions: U2OS GR-GFP nuclear translocation, laser cytometry, 2 h
Sequence of Glucocorticoid receptor (Homo sapiens) (P04150 whole entry, looked up, the tested form may be a part): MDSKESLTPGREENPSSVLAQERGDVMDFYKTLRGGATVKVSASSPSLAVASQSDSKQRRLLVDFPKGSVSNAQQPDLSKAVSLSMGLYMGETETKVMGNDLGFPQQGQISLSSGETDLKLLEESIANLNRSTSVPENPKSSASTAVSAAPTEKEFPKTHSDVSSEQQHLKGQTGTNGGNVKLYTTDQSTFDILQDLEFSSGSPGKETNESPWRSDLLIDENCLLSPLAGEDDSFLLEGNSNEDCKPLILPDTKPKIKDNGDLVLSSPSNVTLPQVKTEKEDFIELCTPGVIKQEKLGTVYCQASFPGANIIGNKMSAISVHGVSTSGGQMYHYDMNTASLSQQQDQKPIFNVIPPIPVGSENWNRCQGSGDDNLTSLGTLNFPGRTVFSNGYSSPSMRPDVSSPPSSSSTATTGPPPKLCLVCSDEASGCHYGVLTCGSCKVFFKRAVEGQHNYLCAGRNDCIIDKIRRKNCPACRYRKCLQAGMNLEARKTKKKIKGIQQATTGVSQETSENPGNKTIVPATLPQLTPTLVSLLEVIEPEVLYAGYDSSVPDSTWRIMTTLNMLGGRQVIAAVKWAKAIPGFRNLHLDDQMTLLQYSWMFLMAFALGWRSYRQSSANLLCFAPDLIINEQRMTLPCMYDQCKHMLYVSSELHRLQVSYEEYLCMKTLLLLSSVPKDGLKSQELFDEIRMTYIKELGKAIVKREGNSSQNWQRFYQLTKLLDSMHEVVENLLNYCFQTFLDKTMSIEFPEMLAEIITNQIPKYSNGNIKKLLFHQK

[2] = target: Glucocorticoid receptor (Homo sapiens) (UniProt P04150); experiment: GR-EFC Redistribution (AID 451; calls by dose curve; note: potency is the fitted concentration of half-maximal effect); conditions: CHO-K1 GR-EFC translocation, beta-gal luminescence, 2 h
Outline: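 Translocation of GR-ED fusion to nuclear EA restores b-gal, read by luminescence after 1 h room-temperature detection. Engineered CHO-K1 biosensor cells, 1,000/well, exposed 2 h at 37 C to titrations up to 46 uM final.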

[3] = target: DNA dC->dU-editing enzyme APOBEC-3G (Homo sapiens) (UniProt Q9HC16); experiment: qHTS for inhibitors of Vif-A3G interactions: Validation (AID 588379); conditions: Vif-A3G protein interaction assay; series mostly up to 46.1 µM
Sequence of DNA dC->dU-editing enzyme APOBEC-3G (Homo sapiens) (Q9HC16 whole entry, looked up): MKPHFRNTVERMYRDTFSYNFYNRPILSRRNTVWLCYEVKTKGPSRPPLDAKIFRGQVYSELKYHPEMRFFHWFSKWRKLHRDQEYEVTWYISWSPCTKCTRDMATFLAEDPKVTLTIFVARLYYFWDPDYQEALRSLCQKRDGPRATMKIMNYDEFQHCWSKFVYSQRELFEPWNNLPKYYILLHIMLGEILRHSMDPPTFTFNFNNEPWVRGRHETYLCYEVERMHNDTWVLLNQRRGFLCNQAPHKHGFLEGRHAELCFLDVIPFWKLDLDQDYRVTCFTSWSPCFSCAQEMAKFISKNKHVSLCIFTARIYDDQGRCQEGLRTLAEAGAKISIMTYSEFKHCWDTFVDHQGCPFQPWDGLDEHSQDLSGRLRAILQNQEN
Outline: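 HeLa cells stably expressing Vif and A3G-eYFP, 700 cells/well, incubated overnight at 37 deg C, then exposed to compound overnight at 37 deg C. Inhibition of Vif-mediated degradation read as increased yellow fluorescence (Ex 488/Em 500-530) by laser-scanning cytometry.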

[4] = tested on: Zika virus NS2B-NS3 protease; experiment: Primary screen GU AMC qHTS for Zika virus inhibitors (AID 1347154); conditions: Zika NS2B-NS3 unlinked protease, AMC fluorogenic substrate; series mostly up to 54.1 µM; note: nearly all actives have a fitted effect of over 70% in size; note: potency is the fitted concentration of half-maximal effect
Outline: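 Fluorogenic AMC-substrate cleavage by noncovalent NS2B-NS3 protease complex (25 nM, pH 8.0 Tris buffer with Tween 20) followed for 15 minutes at room temperature (~20% conversion). Percent inhibition from ex340/em450 signal change, fitted by 4-parameter Hill equation.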

[5] = target: Mitogen-activated protein kinase 10 (Mus musculus) (UniProt Q61831); experiment: JNK3 AlphaScreen Assay (AID 530; active = well fitted curve in either direction with a large enough effect, not every such curve was filed as active;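 note: kinase came from lysate of stimulated human HepG2 cells; signal reports phosphorylation of biotinylated GST-cJun 1-79 at Ser73 with 10 µM ATP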); conditions: JNK3 lysate, c-Jun phosphorylation; series mostly up to 57.1 µM
Outline: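 Compound titrations were preincubated 15 minutes at room temperature with substrate, antibody and pre-activated JNK3-containing HepG2 lysate. Reactions were started with 10 uM ATP and stopped with EDTA-containing bead buffer for AlphaScreen detection.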

[6] = target: 3',5'-cyclic-AMP phosphodiesterase 4B (Homo sapiens) (UniProt Q07343); experiment: qHTS Assay for Inhibitors of PDE-IV (AID 607; active = well fitted activation curve with a large enough effect in the main read-out, with a control signal flat, not every such curve was filed as active); conditions: HEK293 ACTOne CNG channel cells, membrane potential fluorescence; series mostly up to 22.9 µM
Sequence of 3',5'-cyclic-AMP phosphodiesterase 4B (Homo sapiens) (Q07343 whole entry, looked up): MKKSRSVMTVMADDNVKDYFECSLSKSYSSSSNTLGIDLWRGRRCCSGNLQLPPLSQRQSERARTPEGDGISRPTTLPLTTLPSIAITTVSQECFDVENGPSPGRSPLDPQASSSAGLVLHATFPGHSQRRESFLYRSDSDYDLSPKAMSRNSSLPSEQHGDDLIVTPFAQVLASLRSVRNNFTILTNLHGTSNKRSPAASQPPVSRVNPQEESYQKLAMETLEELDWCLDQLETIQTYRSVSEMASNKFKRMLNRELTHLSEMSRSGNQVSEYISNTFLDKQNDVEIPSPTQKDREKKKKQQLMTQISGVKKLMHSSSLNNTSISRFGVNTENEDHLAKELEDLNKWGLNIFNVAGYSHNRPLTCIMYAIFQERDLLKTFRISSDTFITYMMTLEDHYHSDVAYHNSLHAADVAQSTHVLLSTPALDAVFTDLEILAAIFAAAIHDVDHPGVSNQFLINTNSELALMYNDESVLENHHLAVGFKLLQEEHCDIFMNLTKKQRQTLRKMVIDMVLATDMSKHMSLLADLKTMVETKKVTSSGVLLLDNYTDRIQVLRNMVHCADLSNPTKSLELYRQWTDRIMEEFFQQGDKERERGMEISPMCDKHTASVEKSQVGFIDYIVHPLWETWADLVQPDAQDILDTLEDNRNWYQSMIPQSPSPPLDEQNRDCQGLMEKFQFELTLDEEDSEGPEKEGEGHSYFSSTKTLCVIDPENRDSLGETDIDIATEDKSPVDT
Outline: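 Cell-based read-out of cAMP via a modified cyclic nucleotide-gated channel and membrane potential dye (535/590 nm) in HEK293 cells expressing PDE4 endogenously. Compounds tested up to 22.9 uM final; 100 uM RO 20-1724 reference.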

[7] = target: Guanine nucleotide-binding protein G(i) subunit alpha-1 (Homo sapiens) (UniProt P63096); experiment: qHTS Assay for Inhibitors of RGS12 GoLoco Motif Activity (Green Fluorophore) (AID 879); conditions: Galphai1/FITC-RGS12 GoLoco peptide, fluorescence polarization; series mostly up to 57.1 µM;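 note: negative values mean loss of peptide binding seen as reduced polarization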
Sequence of Guanine nucleotide-binding protein G(i) subunit alpha-1 (Homo sapiens) (P63096 whole entry, looked up): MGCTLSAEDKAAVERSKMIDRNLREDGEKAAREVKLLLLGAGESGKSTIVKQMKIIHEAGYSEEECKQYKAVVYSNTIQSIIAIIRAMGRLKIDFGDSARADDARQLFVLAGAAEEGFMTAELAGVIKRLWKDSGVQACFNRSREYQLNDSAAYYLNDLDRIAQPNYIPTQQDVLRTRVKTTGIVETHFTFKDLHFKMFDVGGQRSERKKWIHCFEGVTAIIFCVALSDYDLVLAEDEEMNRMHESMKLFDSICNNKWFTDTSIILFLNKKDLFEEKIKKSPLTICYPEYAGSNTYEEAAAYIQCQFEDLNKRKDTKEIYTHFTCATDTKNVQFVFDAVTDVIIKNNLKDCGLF
Outline: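 Fluorescence polarization assay: 50 nM Gαi1 with 10 nM FITC-labeled RGS12 GoLoco peptide in 10 mM Tris pH 7.5, 150 mM NaCl, 0.1 mM GDP, 0.05% NP40, 10 min at room temperature with compound.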

[8] = qHTS Assay for Identification of Small Molecule Agonists for Thrombopoietin (TPO) Signaling Pathway (AID 917); conditions: TPO signaling pathway reporter cells, agonist qHTS, stimulated with TPO at its EC50; series mostly up to 38.5 µM
Outline: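 IL-3-dependent murine pro-B Ba/F3 cells, stably transfected with human TPO receptor and GpIIb-promoter luciferase, are incubated 24 hrs at 37 C with test compound and 26 pM TPO; luciferase signal is read after 10 min at room temperature.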

[9] = target: Muscarinic acetylcholine receptor M1 (Rattus norvegicus) (UniProt P08482); experiment: qHTS Assay for Antagonists of Acetylcholine Muscarinic M1 Receptor: Measurement of IP-One Response (AID 944); conditions: CHO-M1 cells, IP-One HTRF, antagonist mode; series mostly up to 46.1 µM; note: nearly all actives have a fitted effect of over 75% in size
Sequence of Muscarinic acetylcholine receptor M1 (Rattus norvegicus) (P08482 whole entry, looked up): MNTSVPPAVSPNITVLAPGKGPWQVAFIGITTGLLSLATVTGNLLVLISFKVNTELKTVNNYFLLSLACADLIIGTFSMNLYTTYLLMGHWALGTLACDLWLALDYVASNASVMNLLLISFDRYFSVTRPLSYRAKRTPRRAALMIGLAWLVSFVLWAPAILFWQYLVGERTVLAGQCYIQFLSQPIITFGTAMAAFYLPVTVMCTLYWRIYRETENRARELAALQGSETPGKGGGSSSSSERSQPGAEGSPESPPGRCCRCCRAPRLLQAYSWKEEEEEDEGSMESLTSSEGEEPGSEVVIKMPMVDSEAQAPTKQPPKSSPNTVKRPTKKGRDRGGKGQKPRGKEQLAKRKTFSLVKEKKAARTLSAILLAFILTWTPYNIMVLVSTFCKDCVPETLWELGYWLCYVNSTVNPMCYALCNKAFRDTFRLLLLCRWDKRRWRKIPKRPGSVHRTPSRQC
Outline: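 M1-CHO (rat), 2000 cells/well, overnight recovery; cpd 10 min; carbachol EC80 (200 nM), 30 min, HEPES buffer + 50 mM LiCl pH 7.4; IP-One HTRF, Ex 337, Em 620/665 nm.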

[10] = target: Pyruvate kinase PKM (Homo sapiens) (UniProt P14618); experiment: qHTS Assay for Activators of Human Muscle Pyruvate Kinase (AID 954; active = well fitted curve in the direction sought with a large enough effect, not every such curve was filed as active); conditions: purified human muscle pyruvate kinase, luciferase-coupled luminescence, 1 h; series mostly up to 57.5 µM
Outline: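 Human PKM2 activity is measured as ATP generation, detected by luciferase-coupled luminescence. The enzyme (0.1 nM) acts on 0.5 mM PEP and 0.1 mM ADP for 1 h at ambient temperature; data are normalized to uninhibited and full-inhibition wells.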

[11] = target: Alpha-galactosidase A (Homo sapiens) (UniProt P06280); experiment: Counterscreen for Glucocerebrosidase Inhibitors: qHTS Assay for Human alpha-Galactosidase at pH 4.5 (AID 992); conditions: purified enzyme, fluorogenic substrate; series mostly up to 76.9 µM
Sequence of Alpha-galactosidase A (Homo sapiens) (P06280 whole entry, looked up): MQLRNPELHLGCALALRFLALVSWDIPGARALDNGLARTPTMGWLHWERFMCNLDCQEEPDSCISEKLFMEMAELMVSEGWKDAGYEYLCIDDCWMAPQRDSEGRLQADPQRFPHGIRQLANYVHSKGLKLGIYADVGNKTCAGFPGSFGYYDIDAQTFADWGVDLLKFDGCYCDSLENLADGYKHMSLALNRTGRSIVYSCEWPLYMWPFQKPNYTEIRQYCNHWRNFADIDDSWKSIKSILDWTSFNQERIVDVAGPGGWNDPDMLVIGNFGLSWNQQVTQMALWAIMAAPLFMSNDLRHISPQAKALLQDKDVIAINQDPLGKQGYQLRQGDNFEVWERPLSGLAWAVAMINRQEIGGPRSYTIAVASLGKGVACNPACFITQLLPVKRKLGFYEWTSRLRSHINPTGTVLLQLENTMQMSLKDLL
Outline: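 Quantitative HTS: compounds tested from 0.7 nM up to 77 uM against 2 nM enzyme with 80 uM 4-MU alpha-D-galactopyranoside. The 20 min room-temperature reaction is stopped with 1M NaOH/1M glycine, pH 10.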

[12] = target: alpha-glucosidase (Oryza sativa, rice) (UniProt Q653V4); experiment: Counterscreen for Glucocerebrosidase Inhibitors: qHTS Assay for Rice alpha-Glucosidase at pH 5.0 (AID 997); conditions: rice alpha-glucosidase enzyme activity; series mostly up to 76.9 µM
Outline: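 Rice alpha-glucosidase (4 nM final) with 400 uM 4-methylumbelliferyl-alpha-D-glucopyranoside in citrate buffer pH 5.0, 20 min at room temperature, stopped at pH 10; fluorescence 365/440 nm, compounds 0.7 nM–77 uM, AC50 from Hill fits.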

[13] = target: Ubiquitin carboxyl-terminal hydrolase 1 (Homo sapiens) (UniProt O94782); experiment: Inhibitors of USP1/UAF1: Pilot qHTS (AID 504865); conditions: purified USP1/UAF1, Ub-rhodamine cleavage fluorescence; series mostly up to 114 µM; note: nearly all actives have a fitted effect of over 35% in size; note: potency is the fitted concentration of half-maximal effect
Sequence of Ubiquitin carboxyl-terminal hydrolase 1 (Homo sapiens) (O94782 whole entry, looked up): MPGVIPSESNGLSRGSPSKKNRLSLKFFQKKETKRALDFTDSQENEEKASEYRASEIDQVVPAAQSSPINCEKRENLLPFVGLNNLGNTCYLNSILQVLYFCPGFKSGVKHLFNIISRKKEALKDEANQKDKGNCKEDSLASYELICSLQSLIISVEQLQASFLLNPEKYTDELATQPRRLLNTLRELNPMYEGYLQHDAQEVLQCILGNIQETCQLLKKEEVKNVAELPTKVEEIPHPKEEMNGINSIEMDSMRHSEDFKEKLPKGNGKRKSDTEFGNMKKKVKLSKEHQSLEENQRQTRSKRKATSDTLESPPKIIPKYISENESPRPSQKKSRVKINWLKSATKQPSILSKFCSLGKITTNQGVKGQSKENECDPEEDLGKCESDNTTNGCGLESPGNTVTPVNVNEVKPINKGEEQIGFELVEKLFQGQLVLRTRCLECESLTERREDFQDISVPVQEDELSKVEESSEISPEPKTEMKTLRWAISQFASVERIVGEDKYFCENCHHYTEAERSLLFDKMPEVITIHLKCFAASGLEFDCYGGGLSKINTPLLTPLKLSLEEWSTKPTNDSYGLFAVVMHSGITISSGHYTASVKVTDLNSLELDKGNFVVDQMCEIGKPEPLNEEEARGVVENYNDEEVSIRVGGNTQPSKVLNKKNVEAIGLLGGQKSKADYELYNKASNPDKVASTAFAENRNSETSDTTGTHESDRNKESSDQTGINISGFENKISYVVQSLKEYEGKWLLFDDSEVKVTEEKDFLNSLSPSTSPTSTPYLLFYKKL
Outline: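 Enzyme-free wells gave the negative control, while test wells held 1nM USP1/UAF1 preincubated with compound for 15 min at room temperature. Ub-Rho at 150nM final started the reaction, and fluorescence at 480/540 nm was recorded kinetically.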

[14] = Confirmatory screen GU Rhodamine qHTS for Zika virus inhibitors qHTS (AID 1347157); conditions: purified enzyme assay, Rhodamine110 substrate fluorescence, 15 min; series mostly up to 114 µM; note: nearly all actives have a fitted effect of over 70% in size
Outline: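 A qHTS format was used, with compound concentrations ranging up to 114 microM. Each compound was preincubated with 25 nM NS2B-NS3 protease, and the substrate was then added at 1.5 microM. Curves were fitted with a 4-parameter Hill model.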

[15] = target: Cytochrome P450 2D6 (Homo sapiens) (UniProt P10635); experiment: qHTS Assay for Inhibitors and Substrates of Cytochrome P450 2D6 (AID 891); conditions: recombinant CYP2D6, luciferin-ME EGE luminescence; series mostly up to 57.1 µM; note: potency is the fitted concentration of half-maximal effect; nearly all actives have a fitted effect of over 60% in size
Sequence of Cytochrome P450 2D6 (Homo sapiens) (P10635 whole entry, looked up): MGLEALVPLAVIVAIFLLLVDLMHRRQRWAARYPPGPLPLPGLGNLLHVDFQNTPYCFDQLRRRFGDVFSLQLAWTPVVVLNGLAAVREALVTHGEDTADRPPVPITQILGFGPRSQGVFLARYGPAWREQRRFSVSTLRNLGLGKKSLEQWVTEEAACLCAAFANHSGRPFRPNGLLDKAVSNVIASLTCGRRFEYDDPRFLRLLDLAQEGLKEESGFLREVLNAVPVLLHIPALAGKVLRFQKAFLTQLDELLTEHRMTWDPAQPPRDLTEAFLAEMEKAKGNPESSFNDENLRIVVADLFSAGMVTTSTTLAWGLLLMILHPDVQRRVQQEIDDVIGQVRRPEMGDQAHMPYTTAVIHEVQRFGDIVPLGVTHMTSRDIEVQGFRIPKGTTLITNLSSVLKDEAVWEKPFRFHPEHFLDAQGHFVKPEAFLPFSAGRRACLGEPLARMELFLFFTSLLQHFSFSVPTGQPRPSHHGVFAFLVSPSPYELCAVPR
Outline: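 Human CYP2D6 (5 nM) with 30 uM Luciferin-ME EGE (at Km) in 100 mM KPO4, compound preincubated 10 min, then NADPH regeneration system for 60 min at room temperature. Luciferin read by luminescence; normalized to 1.43 uM quinidine.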

[16] = Confirmation and Secondary Assay for Modulators of Hemoglobin Beta Chain Splicing at IVS2 654 locus (AID 910); conditions: HeLa EGFP-654 splicing reporter, GFP fluorescence, 48 h; series mostly up to 46.1 µM;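 note: HeLa cells stably carrying EGFP split by mutant beta-globin IVS2-654 intron; per-well total GFP intensity by laser scanning cytometry after 2-day treatment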
Outline: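 Readout: per-well total peak green fluorescence (488 nm ex, 500–520 nm em) from objects 5–250 µm, reflecting correct splicing of an EGFP-654 reporter. Compounds were applied for 2 days at 37 °C to overnight-plated HeLa EGFP-654 cells; controls were DMSO and 500 nM IVS2-654 PNA.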

[17] = Confirmation and Secondary Assay for Modulators of Hemoglobin Beta Chain Splicing at IVS2 705 locus (AID 930); conditions: HeLa EGFP-705 splicing reporter, GFP fluorescence, 48 h; series mostly up to 46.1 µM;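 note: HeLa cells stably expressing the EGFP-705 splicing reporter; GFP fluorescence per well restored by corrected splicing of the IVS2-705 intron in EGFP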
Outline: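 Per-well GFP, captured at 1 x 8 µm resolution with 488 nm excitation, served as the read-out for HeLa EGFP-705 cells incubated 2 days with test compound versus DMSO.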

[18] = target: Cytochrome P450 3A4 (Homo sapiens) (UniProt P08684); experiment: qHTS Assay for Inhibitors and Substrates of Cytochrome P450 3A4 (AID 884); conditions: recombinant CYP3A4, Luciferin-PPXE luminescence; series mostly up to 57.1 µM; note: potency is the fitted concentration of half-maximal effect; nearly all actives have a fitted effect of over 50% in size
Sequence of Cytochrome P450 3A4 (Homo sapiens) (P08684 whole entry, looked up): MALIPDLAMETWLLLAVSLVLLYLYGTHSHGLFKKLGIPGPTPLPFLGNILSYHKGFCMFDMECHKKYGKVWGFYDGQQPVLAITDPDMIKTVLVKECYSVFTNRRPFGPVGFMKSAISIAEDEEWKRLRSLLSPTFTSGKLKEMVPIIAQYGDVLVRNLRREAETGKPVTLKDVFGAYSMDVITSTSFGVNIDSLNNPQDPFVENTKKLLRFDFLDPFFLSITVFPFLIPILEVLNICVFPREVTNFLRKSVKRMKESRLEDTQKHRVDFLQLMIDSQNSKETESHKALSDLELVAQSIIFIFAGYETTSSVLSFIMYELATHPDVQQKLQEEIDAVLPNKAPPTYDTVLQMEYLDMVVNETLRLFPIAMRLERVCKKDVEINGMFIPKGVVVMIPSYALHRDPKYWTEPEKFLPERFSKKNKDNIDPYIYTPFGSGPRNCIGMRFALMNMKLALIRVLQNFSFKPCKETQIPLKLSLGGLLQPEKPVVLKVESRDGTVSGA
Outline: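 20 nM human CYP3A4 with 25 uM Luciferin-PPXE (at KM) in 200 mM KPO4, preincubated 10 min with compound; NADPH regeneration started a 60 min RT reaction. Luciferin detected by luminescence, normalized to 57 uM ketoconazole as full inhibition.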

[19] = target: Cytochrome P450 3A4 (Homo sapiens) (UniProt P08684); experiment: qHTS Assay for Activators of Cytochrome P450 3A4 (AID 885); conditions: recombinant CYP3A4, Luciferin-PPXE luminescence, 60 min; series mostly up to 57.1 µM; note: nearly all actives have a fitted effect of over 65% in size
Outline: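 Signal was normalized against complete inhibition by 57 uM ketoconazole. The reaction used 20nM CYP3A4 with 25uM Luciferin-PPXE, 10-min compound preincubation and a 60-min NADPH-supported step at RT.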

Measured: Potency

O=C(/C=C\c1ccc(O)c(O)c1)O[C@@H](Cc1ccc(O)c(O)c1)C(=O)O
active: [4] 4.74 µM
inactive: [1] > 46 µM | [2] > 46 µM | [3]

C[C@@H]1CNCCN1S(=O)(=O)c1cccc2cnccc12
inactive: [1] > 46 µM | [2] > 46 µM | [5] | [6] | [7] | [8] | [9] | [10] | [11] | [12] | [3] | [4]

O=C(O)COc1cccc(-c2ocnc2-c2nc(-c3ccccc3)c(-c3ccccc3)o2)c1
active: [13] 39.8 µM
inactive: [1] > 46 µM | [2] > 46 µM | [5] | [6] | [3] | [4]

COc1ccc2cccc(N3CCN(CCNC(=O)c4ccc(F)cc4)CC3)c2c1
inactive: [1] > 46 µM | [2] > 46 µM | [5] | [3] | [4]

Cc1ccc(C(=O)Nc2ccc(C(=O)OCc3cc(=O)n4nc(C5CC5)sc4n3)cc2)cc1
inactive: [14]

CCc1nn2c(=O)cc(COC(=O)c3ccccc3NC(=O)c3ccc(C(C)(C)C)cc3)nc2s1
inactive: [14]

N[C@H](C(=O)O)[C@H](OCc1ccccc1)C(=O)O
inactive: [1] > 46 µM | [2] > 46 µM | [5] | [6] | [13] | [3] | [4]
active: [15] 7.94 µM

COc1ccc2cc(C(C)C(=O)O)ccc2c1 (centres undefined)
inactive: [16] | [17] | [4]

CCOC(=O)c1ccc(CN(Cc2ccc(F)cc2)S(=O)(=O)c2cc(C(=O)Nc3cccc(C(F)(F)F)c3)ccc2F)cc1
inactive: [14]

O=C(COC(=O)c1cccc(NC(=O)c2ccc(Br)cc2)c1)c1ccc(Br)cc1
inactive: [14]

COc1ccccc1CC(=N)N1C[C@@H]2C(=O)CCC(c3ccccc3)(c3ccccc3)[C@@H]2C1
active: [18] 3.16 µM
inactive: [1] > 46 µM | [5] | [19] | [3] | [4]

CCCCCCCCCCCCCCCCCCc1ccc(C(=O)/C=C\C(=O)O)cc1
inactive: [1] > 46 µM | [2] > 46 µM | [5] | [3] | [4]
